{"source": "PubChem BioAssay (NCI)", "note": "The panel holds about 83,000 compounds, 20% with a hit somewhere; the sample as a whole holds those more often.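 Growth was measured after 48 h exposure to one concentration of compound in 96-well plates. Values under 10 count as active.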 Active and inactive are the calls of the source."}
{"system": "UACC-257 melanoma", "assay": "NCI-60 one-dose screen, 48 h (100 = growth as untreated, 0 = no growth, -100 = all killed)", "conditions": "10 µM unless noted"}
{"smiles": "COc1cc2nc(C(=O)N3CCCCC3)cc(Nc3ccccc3)c2cc1OC", "growth": "108% (inactive)"}
{"smiles": "CCCOC(=O)c1ccc([N+](=O)[O-])o1", "growth": "110% (inactive)"}
{"smiles": "COc1ccccc1S(=O)(=O)Nc1ccc2c3c(cc(-c4ccoc4)nc13)C(=O)N2C", "growth": "58.7% (inactive)"}
{"smiles": "OCc1cnccc1NC12CC3CC(CC(C3)C1)C2", "growth": "90% (inactive)"}
{"smiles": "CC(=O)c1cc2c(c(O)c1C)C(=O)C(=O)c1c(O)cccc1-2", "growth": "-95.7% (active)"}
{"smiles": "Cc1ccc2oc(=O)cc(C3C(C#N)=C(N)Oc4c3ccc3ccccc43)c2c1", "note": "(stereo not drawn)", "growth": "85.4% (inactive)"}
{"smiles": "COc1ccc(-c2coc3c(CO)c(O)ccc3c2=O)cc1", "growth": "90.3% (inactive)"}
{"smiles": "CCOc1ccccc1C(=O)N1CCN(c2cc(Cl)cc(Cl)c2)CC1", "growth": "51.1% (inactive)"}
{"smiles": "CCCCNC(=O)Oc1ccc(/C(=C(/CC)Cc2ccccc2)c2ccc(OCCCN(C)C)cc2)cc1", "growth": "104% (inactive)"}
{"smiles": "C=C1C(=O)O[C@H]2[C@H]1CC/C(COC(=O)c1ccc(C#N)cc1)=C\\CC[C@@]1(C)O[C@@H]21", "growth": "52.2% (inactive)"}
{"smiles": "O=C(Nc1ccc(F)cc1)Nc1ccc(Br)c(C(F)(F)F)c1", "growth": "1.49% (active)"}
{"smiles": "CCn1c(SC)nnc1-c1cc2c([nH]c3ccccc32)c(-c2cccc(O)c2)n1", "growth": "57.4% (inactive)"}
{"smiles": "COc1ccccc1S(=O)(=O)Nc1ccc2c3c(cc(-c4cnn(C5CC5)c4)nc13)C(=O)N2C", "growth": "66.2% (inactive)"}
{"smiles": "Nc1nc(Nc2ccc(OCc3cccc(F)c3)cc2)c2c(n1)[nH]c1ccc(O)cc12", "growth": "-31.2% (active)"}
{"smiles": "CCn1c(SCC(=O)c2ccc(Br)cc2)nnc1-c1cc2c([nH]c3ccccc32)c(-c2cccc(O)c2)n1", "growth": "83.8% (inactive)"}
{"smiles": "O=C(Cn1c2ccccc2c2ccncc21)N/N=C/c1c[nH]c2ccccc12", "growth": "88.3% (inactive)"}
{"smiles": "CC(=O)c1cc2c(N)c(C(=O)Nc3cccc(Cl)c3)sc2nc1C", "growth": "82.5% (inactive)"}
{"smiles": "S=c1[nH]nc(Cn2c3ccccc3c3ccncc32)o1", "growth": "89.7% (inactive)"}
{"smiles": "COc1ccccc1S(=O)(=O)Nc1ccc2c3c(cc(-c4cnn(C)c4)nc13)C(=O)N2C", "growth": "44.8% (inactive)"}
{"smiles": "CCNC(=O)Oc1ccc(/C(=C(/CC)Cc2ccccc2)c2ccc(OCCN3CCOCC3)cc2)cc1", "growth": "79.4% (inactive)"}
{"smiles": "COc1ccc(-c2cc3ccc(N(C)C)cc3nc2N)c(F)c1", "growth": "23.3% (inactive)"}
{"smiles": "C=C1C(=O)O[C@H]2[C@H]1CC/C(COC(=O)c1ccc(Br)cc1)=C\\CC[C@@]1(C)O[C@@H]21", "growth": "50.3% (inactive)"}
{"smiles": "CC(=O)O[C@@H]1[C@@H](OC(C)=O)[C@H](OC(C)=O)CO[C@H]1Nc1cccc2ccccc12", "growth": "103% (inactive)"}
{"smiles": "COc1ccc(C2CC(c3cc(Cl)c(C)cc3OC)=NN2c2ccc(S(N)(=O)=O)cc2)cc1OC", "note": "(stereo not drawn)", "growth": "87.2% (inactive)"}
{"smiles": "C=C1C(=O)O[C@H]2[C@H]1CC/C(COC(=O)c1cc(OC)c(OC)c(OC)c1)=C\\CC[C@@]1(C)O[C@@H]21", "growth": "-41.3% (active)"}
{"smiles": "O=C(CNc1cccnc1)Nc1ccc(C(=O)/C=C/c2ccc(Cl)cc2)cc1", "growth": "105% (inactive)"}
{"smiles": "C/C(=N/NC(=O)Cn1c2ccccc2c2ccncc21)c1cccs1", "growth": "89.9% (inactive)"}
{"smiles": "COc1ccc(/C=N/C2=NNC(C)(c3ccccc3O)N2C(Cc2c[nH]c3ccccc23)C(=O)O)cc1", "note": "(stereo not drawn)", "growth": "23.5% (inactive)"}
{"smiles": "O=C(Nc1ccc(Cl)c(Cl)c1)Nc1ccc(Cl)c([N+](=O)[O-])c1", "growth": "-8.5% (active)"}
{"smiles": "COc1ccc(C(=O)Cn2cnc3c(Nc4cc(C(=O)Nc5ccc(N6CCN(CCO)CC6)cc5)ccc4C)ncnc32)cc1", "growth": "104% (inactive)"}
{"smiles": "O=[N+]([O-])c1ccc(NS(=O)(=O)c2ccccc2)c2ccccc12", "growth": "16.3% (inactive)"}
{"smiles": "FC(F)(F)c1cn(CCN2CCOCC2)c2ncnc(Cl)c12", "growth": "84% (inactive)"}
{"smiles": "CN1C(=O)C2(SCC(C(=O)NCC(=O)OC(C)(C)C)N2C(=O)C2CCCCC2)c2ccccc21", "note": "(stereo not drawn)", "growth": "92.7% (inactive)"}
{"smiles": "C=C1C(=O)O[C@H]2[C@H]1CC/C(COC(=O)c1cccc3ccccc13)=C\\CC[C@@]1(C)O[C@@H]21", "growth": "-13.9% (active)"}
{"smiles": "C=C1C(=O)O[C@H]2[C@H]1CC/C(COC(=O)c1ccc(Cl)nc1)=C\\CC[C@@]1(C)O[C@@H]21", "growth": "34.4% (inactive)"}
{"smiles": "CCOc1cccc(Nc2nc(N)nc3[nH]c4ccc(O)cc4c23)c1", "growth": "88.6% (inactive)"}
{"smiles": "Cc1ccc2c(C3C(C#N)=C(N)Oc4cc5ccccc5cc43)cc(=O)oc2c1", "note": "(stereo not drawn)", "growth": "67.8% (inactive)"}
{"smiles": "CC(C(=O)O)N1C(N)=NNC1c1ccccc1O", "note": "(stereo not drawn)", "growth": "87.1% (inactive)"}
{"smiles": "Cc1cc(N2CCOCC2)nc(N(CCNc2ccnc3cc(Cl)ccc23)Cc2ccco2)n1", "growth": "49.8% (inactive)"}
{"system": "M14 melanoma", "assay": "NCI-60 one-dose screen, 48 h (100 = growth as untreated, 0 = no growth, -100 = all killed)", "conditions": "10 µM unless noted"}
{"smiles": "COc1cc2nc(C(=O)N3CCCCC3)cc(Nc3ccccc3)c2cc1OC", "growth": "116% (inactive)"}
{"smiles": "CCCOC(=O)c1ccc([N+](=O)[O-])o1", "growth": "98.8% (inactive)"}
{"smiles": "COc1ccccc1S(=O)(=O)Nc1ccc2c3c(cc(-c4ccoc4)nc13)C(=O)N2C", "growth": "53.1% (inactive)"}
{"smiles": "OCc1cnccc1NC12CC3CC(CC(C3)C1)C2", "growth": "100% (inactive)"}
{"smiles": "CC(=O)c1cc2c(c(O)c1C)C(=O)C(=O)c1c(O)cccc1-2", "growth": "-87.7% (active)"}
{"smiles": "Cc1ccc2oc(=O)cc(C3C(C#N)=C(N)Oc4c3ccc3ccccc43)c2c1", "note": "(stereo not drawn)", "growth": "61.5% (inactive)"}
{"smiles": "COc1ccc(-c2coc3c(CO)c(O)ccc3c2=O)cc1", "growth": "75.5% (inactive)"}
{"smiles": "CCOc1ccccc1C(=O)N1CCN(c2cc(Cl)cc(Cl)c2)CC1", "growth": "-23.3% (active)"}
{"smiles": "CCCCNC(=O)Oc1ccc(/C(=C(/CC)Cc2ccccc2)c2ccc(OCCCN(C)C)cc2)cc1", "growth": "81.8% (inactive)"}
{"smiles": "C=C1C(=O)O[C@H]2[C@H]1CC/C(COC(=O)c1ccc(C#N)cc1)=C\\CC[C@@]1(C)O[C@@H]21", "growth": "15.6% (inactive)"}
{"smiles": "O=C(Nc1ccc(F)cc1)Nc1ccc(Br)c(C(F)(F)F)c1", "growth": "15.3% (inactive)"}
{"smiles": "CCn1c(SC)nnc1-c1cc2c([nH]c3ccccc32)c(-c2cccc(O)c2)n1", "growth": "10.8% (inactive)"}
{"smiles": "COc1ccccc1S(=O)(=O)Nc1ccc2c3c(cc(-c4cnn(C5CC5)c4)nc13)C(=O)N2C", "growth": "61.1% (inactive)"}
{"smiles": "Nc1nc(Nc2ccc(OCc3cccc(F)c3)cc2)c2c(n1)[nH]c1ccc(O)cc12", "growth": "-83% (active)"}
{"smiles": "CCn1c(SCC(=O)c2ccc(Br)cc2)nnc1-c1cc2c([nH]c3ccccc32)c(-c2cccc(O)c2)n1", "growth": "72.2% (inactive)"}
{"smiles": "O=C(Cn1c2ccccc2c2ccncc21)N/N=C/c1c[nH]c2ccccc12", "growth": "68.2% (inactive)"}
{"smiles": "CC(=O)c1cc2c(N)c(C(=O)Nc3cccc(Cl)c3)sc2nc1C", "growth": "67.1% (inactive)"}
{"smiles": "S=c1[nH]nc(Cn2c3ccccc3c3ccncc32)o1", "growth": "101% (inactive)"}
{"smiles": "COc1ccccc1S(=O)(=O)Nc1ccc2c3c(cc(-c4cnn(C)c4)nc13)C(=O)N2C", "growth": "42.6% (inactive)"}
{"smiles": "CCNC(=O)Oc1ccc(/C(=C(/CC)Cc2ccccc2)c2ccc(OCCN3CCOCC3)cc2)cc1", "growth": "41.6% (inactive)"}
{"smiles": "COc1ccc(-c2cc3ccc(N(C)C)cc3nc2N)c(F)c1", "growth": "-60.5% (active)"}
{"smiles": "C=C1C(=O)O[C@H]2[C@H]1CC/C(COC(=O)c1ccc(Br)cc1)=C\\CC[C@@]1(C)O[C@@H]21", "growth": "-22.8% (active)"}
{"smiles": "CC(=O)O[C@@H]1[C@@H](OC(C)=O)[C@H](OC(C)=O)CO[C@H]1Nc1cccc2ccccc12", "growth": "99.6% (inactive)"}
{"smiles": "COc1ccc(C2CC(c3cc(Cl)c(C)cc3OC)=NN2c2ccc(S(N)(=O)=O)cc2)cc1OC", "note": "(stereo not drawn)", "growth": "81.8% (inactive)"}
{"smiles": "C=C1C(=O)O[C@H]2[C@H]1CC/C(COC(=O)c1cc(OC)c(OC)c(OC)c1)=C\\CC[C@@]1(C)O[C@@H]21", "growth": "-36.7% (active)"}
{"smiles": "O=C(CNc1cccnc1)Nc1ccc(C(=O)/C=C/c2ccc(Cl)cc2)cc1", "growth": "88.4% (inactive)"}
{"smiles": "C/C(=N/NC(=O)Cn1c2ccccc2c2ccncc21)c1cccs1", "growth": "104% (inactive)"}
{"smiles": "COc1ccc(/C=N/C2=NNC(C)(c3ccccc3O)N2C(Cc2c[nH]c3ccccc23)C(=O)O)cc1", "note": "(stereo not drawn)", "growth": "10.8% (inactive)"}
{"smiles": "O=C(Nc1ccc(Cl)c(Cl)c1)Nc1ccc(Cl)c([N+](=O)[O-])c1", "growth": "0.455% (active)"}
{"smiles": "COc1ccc(C(=O)Cn2cnc3c(Nc4cc(C(=O)Nc5ccc(N6CCN(CCO)CC6)cc5)ccc4C)ncnc32)cc1", "growth": "95.3% (inactive)"}
{"smiles": "O=[N+]([O-])c1ccc(NS(=O)(=O)c2ccccc2)c2ccccc12", "growth": "41% (inactive)"}
{"smiles": "FC(F)(F)c1cn(CCN2CCOCC2)c2ncnc(Cl)c12", "growth": "38% (inactive)"}
{"smiles": "CN1C(=O)C2(SCC(C(=O)NCC(=O)OC(C)(C)C)N2C(=O)C2CCCCC2)c2ccccc21", "note": "(stereo not drawn)", "growth": "100% (inactive)"}
{"smiles": "C=C1C(=O)O[C@H]2[C@H]1CC/C(COC(=O)c1cccc3ccccc13)=C\\CC[C@@]1(C)O[C@@H]21", "growth": "-58.7% (active)"}
{"smiles": "C=C1C(=O)O[C@H]2[C@H]1CC/C(COC(=O)c1ccc(Cl)nc1)=C\\CC[C@@]1(C)O[C@@H]21", "growth": "9.23% (active)"}
{"smiles": "CCOc1cccc(Nc2nc(N)nc3[nH]c4ccc(O)cc4c23)c1", "growth": "75.3% (inactive)"}
{"smiles": "Cc1ccc2c(C3C(C#N)=C(N)Oc4cc5ccccc5cc43)cc(=O)oc2c1", "note": "(stereo not drawn)", "growth": "0.37% (active)"}
{"smiles": "CC(C(=O)O)N1C(N)=NNC1c1ccccc1O", "note": "(stereo not drawn)", "growth": "96.9% (inactive)"}
{"smiles": "Cc1cc(N2CCOCC2)nc(N(CCNc2ccnc3cc(Cl)ccc23)Cc2ccco2)n1", "growth": "39.5% (inactive)"}
